The values that follow come from PubChem BioAssay (EPA / NIEHS).

Assay [1] deals with human Adenosine Transporter (Adot), SLC29A1 (gene 2030) (UniProt Q99808). Put plainly: NVS_TR_hAdoT: NovaScreen (NVS) Transporter Assay for human Adenosine Transporter (Adot) (AID 2283368). In short, it runs like this:
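U937-derived membranes, cell-free radioligand binding, filter scintillation 1 h after dosing. 25 uM duplicate screen; hits (e.g. 30% inhibition) run in concentration-response up to 50 uM; loss of signal versus DMSO.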

Assay [2] concerns the target Peroxisome proliferator-activated receptor gamma (Homo sapiens) (UniProt P37231). Put plainly: NVS_NR_hPPARg: NovaScreen (NVS) Nuclear Receptor Binding Assay for human Peroxisome Proliferator-activated Receptor gamma (PPARg) (AID 2283370). In outline:
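Extracted receptor protein, cell-free; compound incubated 2 h then fluorescence polarization read. Baseline: DMSO. Actives from 25 uM duplicate screen re-run across concentrations.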

In assay [3] the target is Estrogen receptor beta (Homo sapiens) (UniProt Q92731). Put plainly: OT_ER_ERbERb_1440: Odyssey Thera (OT) 24-hour HEK293T Protein-Complementation Assay for Estrogen Receptor-beta/-beta Homodimer (AID 2283380).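 Note: scored as signal increase over DMSO baseline for both agonists and antagonists.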 In outline:
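HEK293T cells stably expressing ER beta LBD (aa 310-547) homodimer fragment-complementation reporter, dosed 24 h. Cells formaldehyde-fixed, Draq5-stained; gain in nuclear (agonist) or nuclear plus cytoplasmic (antagonist) fluorescence versus DMSO read by laser scanning cytometry.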

Assay [4] deals with Estrogen receptor (Homo sapiens) (UniProt P03372). The experiment in a line: OT_ERa_GFPERaERE_0120: Odyssey Thera (OT) 2-hour HeLa Transcription Induction Assay for Estrogen Receptor (AID 2283382). In short, it runs like this: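 Measures ESR1 pathway reporter gain-of-signal in HeLa cells after a 2-hour treatment, detected as fluorescent protein induction by microscopy, DMSO as baseline.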
Sequence of Estrogen receptor (Homo sapiens) (P03372 whole entry, looked up): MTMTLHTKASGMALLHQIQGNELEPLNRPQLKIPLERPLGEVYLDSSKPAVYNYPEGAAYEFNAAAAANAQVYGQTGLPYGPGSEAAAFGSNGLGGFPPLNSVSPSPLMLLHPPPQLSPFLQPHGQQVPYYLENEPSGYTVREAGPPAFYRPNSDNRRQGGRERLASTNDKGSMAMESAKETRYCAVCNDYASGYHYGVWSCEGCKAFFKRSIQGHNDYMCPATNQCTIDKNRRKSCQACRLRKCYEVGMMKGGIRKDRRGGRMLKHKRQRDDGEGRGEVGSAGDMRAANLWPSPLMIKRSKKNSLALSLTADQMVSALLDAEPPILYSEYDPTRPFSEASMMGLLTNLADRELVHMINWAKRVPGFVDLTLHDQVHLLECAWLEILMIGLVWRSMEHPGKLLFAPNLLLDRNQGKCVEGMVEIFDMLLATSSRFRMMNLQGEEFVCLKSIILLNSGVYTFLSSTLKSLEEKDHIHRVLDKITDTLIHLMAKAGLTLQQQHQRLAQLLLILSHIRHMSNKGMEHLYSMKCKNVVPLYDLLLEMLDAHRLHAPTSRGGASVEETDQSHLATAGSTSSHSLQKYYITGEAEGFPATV

For assay [5], the target named is Retinoic acid receptor RXR-alpha (Homo sapiens) (UniProt P19793). Put plainly: OT_NURR1_NURR1RXRa_0480: Odyssey Thera (OT) 8-hour HEK293T Protein Complementation Assay for Nurr1/retinoid X receptor (RXR) (AID 2283385). In outline: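 Compounds are applied to HEK293T cells carrying Nurr1 and RXRα linked to reporter fragments. After 8 h, fluorescence intensity reports heterodimer formation, with DMSO as baseline.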
Sequence of Retinoic acid receptor RXR-alpha (Homo sapiens) (P19793 whole entry, looked up, the tested form may be a part): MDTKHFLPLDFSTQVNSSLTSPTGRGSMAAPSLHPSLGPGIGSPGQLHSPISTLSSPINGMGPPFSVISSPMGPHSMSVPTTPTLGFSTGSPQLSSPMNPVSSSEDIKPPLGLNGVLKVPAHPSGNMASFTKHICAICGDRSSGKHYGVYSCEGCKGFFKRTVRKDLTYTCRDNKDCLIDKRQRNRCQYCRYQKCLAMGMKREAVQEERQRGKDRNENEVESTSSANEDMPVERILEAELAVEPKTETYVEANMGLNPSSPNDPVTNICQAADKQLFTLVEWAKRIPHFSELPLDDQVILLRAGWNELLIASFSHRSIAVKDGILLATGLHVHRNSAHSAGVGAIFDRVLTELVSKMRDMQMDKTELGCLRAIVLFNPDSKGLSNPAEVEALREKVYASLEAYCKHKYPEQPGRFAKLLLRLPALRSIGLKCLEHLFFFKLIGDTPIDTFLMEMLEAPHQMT

The target is the same in assay [6]. The experiment in a line: OT_NURR1_NURR1RXRa_1440: Odyssey Thera (OT) 24-hour HEK293T Protein Complementation Assay for Nurr1/retinoid X receptor (RXR) (AID 2283386). In outline:
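Measured as fluorescence from a reconstituted split reporter, this 24 h HEK293T complementation assay scores compound-induced gain of Nurr1/RXRα association relative to DMSO.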

The target in assay [7] is Peroxisome proliferator-activated receptor gamma (Homo sapiens) (UniProt P37231). Put plainly: OT_PPARg_PPARgSRC1_0480: Odyssey Thera (OT) 8-hour Protein-Complementation Assay for Peroxisome Proliferator-activated Receptor Gamma / SRC-1 Co-activator (AID 2283387).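 Note: nuclear to cytoplasmic split Venus YFP fluorescence ratio reporting PPARg SRC-1 interaction.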 In short, it runs like this: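 Split-YFP (IFP1/IFP2) PPARg/SRC-1 reporter, HEK293T, 37 °C, 5% CO2; 8 h compound; formaldehyde fix + Draq5; high-content imaging, N/C ratio, ≥350 cells/image, positive direction vs DMSO.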
Sequence of Peroxisome proliferator-activated receptor gamma (Homo sapiens) (P37231 whole entry, looked up): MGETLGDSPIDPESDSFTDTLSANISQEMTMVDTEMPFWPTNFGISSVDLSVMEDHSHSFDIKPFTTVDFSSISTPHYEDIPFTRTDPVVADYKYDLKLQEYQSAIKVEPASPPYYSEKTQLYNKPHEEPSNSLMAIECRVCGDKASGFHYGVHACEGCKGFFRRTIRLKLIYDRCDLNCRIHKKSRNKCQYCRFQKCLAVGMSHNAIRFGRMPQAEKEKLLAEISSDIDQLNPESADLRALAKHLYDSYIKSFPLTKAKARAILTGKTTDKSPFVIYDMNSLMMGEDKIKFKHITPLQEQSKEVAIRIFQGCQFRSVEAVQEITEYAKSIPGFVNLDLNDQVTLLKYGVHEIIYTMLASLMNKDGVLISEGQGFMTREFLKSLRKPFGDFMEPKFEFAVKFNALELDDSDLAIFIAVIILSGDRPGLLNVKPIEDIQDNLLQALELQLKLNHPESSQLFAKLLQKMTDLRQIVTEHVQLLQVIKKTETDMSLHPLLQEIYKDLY

Assay [8] shares this target. The experiment in a line: OT_PPARg_PPARgSRC1_1440: Odyssey Thera (OT) 24-hour Protein-Complementation Assay for Peroxisome Proliferator-activated Receptor Gamma/ SRC-1 Co-activator (AID 2283388).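 Note: nuclear to cytoplasmic ratio of reconstituted Venus YFP fluorescence in fixed imaged cells.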 In outline: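 Cells carrying the PPARg/SRC-1 fragment-complementation reporter receive compound for 24 hours, are fixed and counterstained with Draq5, then imaged. Increased nuclear relative to cytoplasmic YFP fluorescence above DMSO baseline indicates binding activity.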

The target of assay [9] is Agonist Androgen Response Element (ARE), AR (gene 367) (UniProt P10275). Put plainly: OT_AR_ARELUC_AG_1440: Odyssey Thera (OT) 24-hour CHO-K1 Luciferase Assay for Agonist Androgen Response Element (ARE) (AID 2283379). In outline: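 CHO-K1 cells carrying an ARE-driven luciferase reporter were exposed to compounds for 24 h. Luminescence was then read after adding a D-luciferin/ATP mix, and activity was scored as a gain in signal over DMSO vehicle.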
Sequence of Agonist Androgen Response Element (ARE), AR (gene 367) (P10275 whole entry, looked up): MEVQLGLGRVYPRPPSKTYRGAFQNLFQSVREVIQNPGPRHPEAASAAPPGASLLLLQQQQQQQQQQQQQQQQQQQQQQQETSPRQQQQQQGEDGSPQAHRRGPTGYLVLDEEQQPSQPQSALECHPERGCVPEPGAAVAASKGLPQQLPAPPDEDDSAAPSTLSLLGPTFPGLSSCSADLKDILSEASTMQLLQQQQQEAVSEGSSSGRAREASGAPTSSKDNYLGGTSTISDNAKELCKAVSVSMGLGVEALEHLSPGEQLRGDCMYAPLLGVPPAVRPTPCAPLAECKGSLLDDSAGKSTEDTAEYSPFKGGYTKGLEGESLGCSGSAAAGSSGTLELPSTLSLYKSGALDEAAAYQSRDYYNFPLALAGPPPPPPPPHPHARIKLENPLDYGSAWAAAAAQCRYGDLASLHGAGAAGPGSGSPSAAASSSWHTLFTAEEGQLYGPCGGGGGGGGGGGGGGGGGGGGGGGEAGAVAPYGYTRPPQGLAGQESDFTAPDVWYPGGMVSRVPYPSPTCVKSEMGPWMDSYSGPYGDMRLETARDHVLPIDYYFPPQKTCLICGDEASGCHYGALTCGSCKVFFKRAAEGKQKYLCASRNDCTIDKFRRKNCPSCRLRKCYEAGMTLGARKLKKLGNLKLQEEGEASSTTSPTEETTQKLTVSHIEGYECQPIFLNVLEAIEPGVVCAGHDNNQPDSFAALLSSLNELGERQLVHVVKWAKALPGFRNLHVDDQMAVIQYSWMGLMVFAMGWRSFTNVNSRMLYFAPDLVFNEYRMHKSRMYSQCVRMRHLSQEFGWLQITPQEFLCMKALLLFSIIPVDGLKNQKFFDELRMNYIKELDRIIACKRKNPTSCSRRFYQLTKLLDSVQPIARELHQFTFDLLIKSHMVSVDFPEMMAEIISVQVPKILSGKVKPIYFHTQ

Assay [10] addresses Bile acid receptor (Homo sapiens) (UniProt Q96RI1). The experiment in a line: OT_FXR_FXRSRC1_0480: Odyssey Thera (OT) 8-hour HEK293T Protein-Complementation Assay for Farnesoid X receptor/SRC-1 Co-activator (AID 2283383). In short, it runs like this: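 Co-activator recruitment to FXR was measured in living HEK293T cells, where interaction of the two fused partners restored an active fluorescent reporter. Signal gain after 8 h treatment was referenced to DMSO.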

Assay [11] has the same target. The experiment in a line: OT_FXR_FXRSRC1_1440: Odyssey Thera (OT) 24-hour HEK293T Protein-Complementation Assay for Farnesoid X receptor/SRC-1 Co-activator (AID 2283384). In outline:
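Cell-based binding reporter: interaction of FXR with SRC-1 brings reporter fragments together, giving a fluorescence signal read 24 h after dosing of HEK293T cells.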

The target of assay [12] is human Norepinephrine Transporter (NET), SLC6A2 (gene 6530) (UniProt P23975). Put plainly: NVS_TR_hNET: NovaScreen (NVS) Transporter Assay for human Norepinephrine Transporter (NET) (AID 2283377).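 For AC50: displacement of radioligand from human NET seen as loss of scintillation signal.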 In outline:
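Cell-free radioligand binding using CHO-derived membrane protein expressing human NET, read by filter scintillation counting 1 h after dosing; loss of signal vs DMSO. Initial duplicate screen at 25 uM, actives retested in concentration series.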

Assay [13] deals with rat Norepinephrine Transporter (NET), gene 83511. Put plainly: NVS_TR_rNET: NovaScreen (NVS) Transporter Assay for rat Norepinephrine Transporter (NET) (AID 2283373). In outline:
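Rat forebrain membranes; radioligand binding measured by filter-based scintillation counting 1 hour after dosing. Loss of specific binding versus DMSO baseline scored; primary screen in duplicate at 25 uM, actives followed up in concentration series.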

Assay [14] concerns the target human Dopamine Transporter (DAT), SLC6A3 (gene 6531) (UniProt Q01959). Put plainly: NVS_TR_hDAT: NovaScreen (NVS) Transporter Assay for human Dopamine Transporter (DAT) (AID 2283374).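 Note: activity means loss of bound radioligand signal relative to DMSO.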 In short, it runs like this: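 Cell-free radioligand displacement binding at human DAT, 1 h after dosing, with filtration and scintillation counting. Primary screen in duplicate at 25 uM, actives then in concentration series. Loss of bound signal versus DMSO scored.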

Assay [15] concerns the target mouse Estrogen Receptor alpha (Era), Esr1 (gene 13982) (UniProt P19785). Put plainly: NVS_NR_mERa: NovaScreen (NVS) Nuclear Receptor Binding Assay for mouse Estrogen Receptor alpha (Era) (AID 2283378).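 Note: hit means loss of bound radioligand signal relative to DMSO.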 In short, it runs like this: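 Measurements come from scintillation counting after filtration, taken 18 hours after chemicals were added to a cell-free mouse Era preparation with radioligand. Screening was duplicate at 25 uM, with concurrent positive and negative controls and confirmatory concentration series for actives.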

The structures appear in SMILES notation. Where “and” joins values, the source holds several entries; their conditions need not be identical. Identical values can stand only once. Records with an inconclusive call do not appear. More than one record can exist for a structure, and the calls need not agree. Calls of active or inactive are those of the source. Rule for the calls: active = hit-call score of the fitted dose curve at least 0.9, where 1 is the maximum; inconclusive = response in the unintended direction; inactive = score below 0.9.

Broadly, the AC50 is the midpoint of the concentration-response curve, whichever way the signal moves.

Sequence of Estrogen receptor beta (Homo sapiens) (Q92731 whole entry, looked up, the tested form may be a part): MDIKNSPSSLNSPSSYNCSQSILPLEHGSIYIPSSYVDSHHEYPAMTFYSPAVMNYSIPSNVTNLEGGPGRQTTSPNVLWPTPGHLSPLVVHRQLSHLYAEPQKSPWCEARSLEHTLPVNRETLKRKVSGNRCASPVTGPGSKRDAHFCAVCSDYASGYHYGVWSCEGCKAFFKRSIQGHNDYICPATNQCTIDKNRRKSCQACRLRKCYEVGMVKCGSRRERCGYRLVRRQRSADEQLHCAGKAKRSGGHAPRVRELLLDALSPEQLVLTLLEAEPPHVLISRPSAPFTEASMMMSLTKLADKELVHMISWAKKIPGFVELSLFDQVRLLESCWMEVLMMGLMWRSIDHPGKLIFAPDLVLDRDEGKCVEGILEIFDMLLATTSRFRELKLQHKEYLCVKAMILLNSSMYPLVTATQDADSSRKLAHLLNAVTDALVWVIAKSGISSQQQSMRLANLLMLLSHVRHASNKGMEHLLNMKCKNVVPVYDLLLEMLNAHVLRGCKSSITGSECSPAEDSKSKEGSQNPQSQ
Sequence of Bile acid receptor (Homo sapiens) (Q96RI1 whole entry, looked up, the tested form may be a part): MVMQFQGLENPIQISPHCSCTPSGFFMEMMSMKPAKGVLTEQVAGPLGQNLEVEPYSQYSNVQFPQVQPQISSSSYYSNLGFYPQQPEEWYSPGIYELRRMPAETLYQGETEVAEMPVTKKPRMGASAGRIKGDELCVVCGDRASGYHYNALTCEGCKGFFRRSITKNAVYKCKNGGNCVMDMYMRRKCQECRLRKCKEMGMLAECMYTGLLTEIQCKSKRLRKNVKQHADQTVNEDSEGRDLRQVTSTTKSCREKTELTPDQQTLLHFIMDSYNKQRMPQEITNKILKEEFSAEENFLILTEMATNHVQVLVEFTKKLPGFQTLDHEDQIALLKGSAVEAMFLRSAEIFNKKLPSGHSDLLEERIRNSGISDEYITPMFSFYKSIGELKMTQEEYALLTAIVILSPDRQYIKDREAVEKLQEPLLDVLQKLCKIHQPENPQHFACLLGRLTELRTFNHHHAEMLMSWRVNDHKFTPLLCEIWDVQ
Sequence of human Dopamine Transporter (DAT), SLC6A3 (gene 6531) (Q01959 whole entry, looked up): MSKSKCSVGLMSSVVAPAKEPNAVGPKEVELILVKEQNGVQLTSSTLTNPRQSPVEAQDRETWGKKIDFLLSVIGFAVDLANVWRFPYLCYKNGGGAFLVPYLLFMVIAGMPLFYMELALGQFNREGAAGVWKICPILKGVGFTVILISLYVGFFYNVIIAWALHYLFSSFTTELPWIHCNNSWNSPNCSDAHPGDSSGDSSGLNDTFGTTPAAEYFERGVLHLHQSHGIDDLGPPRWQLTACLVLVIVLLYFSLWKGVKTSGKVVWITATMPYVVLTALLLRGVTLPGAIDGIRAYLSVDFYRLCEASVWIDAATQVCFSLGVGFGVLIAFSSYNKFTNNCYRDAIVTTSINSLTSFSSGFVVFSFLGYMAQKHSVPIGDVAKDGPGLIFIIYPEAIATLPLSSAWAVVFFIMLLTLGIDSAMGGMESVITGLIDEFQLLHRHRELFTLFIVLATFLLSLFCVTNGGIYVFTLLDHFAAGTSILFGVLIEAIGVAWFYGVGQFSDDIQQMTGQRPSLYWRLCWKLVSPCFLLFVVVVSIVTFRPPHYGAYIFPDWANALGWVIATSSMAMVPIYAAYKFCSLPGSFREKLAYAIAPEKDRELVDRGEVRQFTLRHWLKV
Sequence of human Norepinephrine Transporter (NET), SLC6A2 (gene 6530) (P23975 whole entry, looked up): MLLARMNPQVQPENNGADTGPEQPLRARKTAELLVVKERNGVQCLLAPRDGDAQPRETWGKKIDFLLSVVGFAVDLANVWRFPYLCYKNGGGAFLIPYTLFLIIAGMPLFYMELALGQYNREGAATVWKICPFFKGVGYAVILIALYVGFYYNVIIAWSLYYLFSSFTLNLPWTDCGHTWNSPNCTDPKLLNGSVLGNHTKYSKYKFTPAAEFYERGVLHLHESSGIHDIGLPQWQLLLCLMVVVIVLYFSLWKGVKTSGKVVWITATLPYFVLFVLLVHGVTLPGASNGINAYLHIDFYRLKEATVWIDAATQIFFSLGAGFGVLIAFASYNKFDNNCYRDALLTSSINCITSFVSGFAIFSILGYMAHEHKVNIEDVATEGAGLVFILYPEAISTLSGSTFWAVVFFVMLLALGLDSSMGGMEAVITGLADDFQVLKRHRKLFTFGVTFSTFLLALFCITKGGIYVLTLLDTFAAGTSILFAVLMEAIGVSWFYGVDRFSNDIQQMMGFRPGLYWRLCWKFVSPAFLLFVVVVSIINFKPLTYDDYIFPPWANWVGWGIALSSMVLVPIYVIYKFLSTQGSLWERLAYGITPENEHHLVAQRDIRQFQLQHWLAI

Consider `COC(=O)[C@H]1[C@H]2C[C@@H]3c4[nH]c5cc(OC)ccc5c4CCN3C[C@H]2C[C@@H](OC(=O)c2cc(OC)c(OC)c(OC)c2)[C@@H]1OC`, for which the AC50 in assay [1] is 6.6 µM (active).

Consider `CC(C)(O)c1ccc(CNC(=O)c2cccnc2Oc2ccc(F)cc2)cc1`, for which, in [1], the concentration at half-maximal activity (AC50) is 34.7 µM (active).

Regarding `Oc1ccc(O)cc1`, the call in assay [2], in assay [4], in assay [5], in assay [7] and in [8] was inactive. For the same molecule, the half-maximal activity concentration (AC50) in assay [3] is 26.4 µM (active); in assay [6], 44 µM (active).

Take `Oc1ccccc1O`: the AC50 in assay [2] was 0.00229 µM (active); in assay [3], 31 µM (active); in assay [6], 16 µM (active) and 23.7 µM (active). Moreover, the result in [7] and in assay [8] was inactive.

On to `CCCCCCCCCCCCCCCCO`, for which the molecule was called inactive in assay [3], in assay [4], in assay [5], in [6], in [7] and in assay [8].

In the case of `O=C(Oc1ccccc1)c1cccc(C(=O)Oc2ccccc2)c1`, the outcome in assay [9], in [3], in assay [11], in [6], in assay [7] and in [8] was inactive. Also, the values for the concentration at half-maximal activity (AC50) in assay [10] and in [6] were 72 µM (active) and 69.2 µM (active), respectively.

Consider `O=C(O)CC(O)(CC(=O)O)C(=O)O`, for which the call in assay [2], in assay [3], in assay [4], in assay [7] and in assay [8] was inactive.

Turning to `O=C(O)CN(CC(=O)O)CC(=O)O`, the molecule was called inactive in assay [12], in assay [4], in assay [10], in assay [6], in assay [7] and in assay [8].

With `Nc1nc(=S)c2[nH]cnc2[nH]1`, the outcome in assay [12], in assay [9], in [3], in assay [4], in assay [5] and in assay [6] was inactive. In addition, the result in [7] and in [8] was inactive.

Regarding `Cc1cc(Cc2ccc(N)c(C)c2)ccc1N`, the outcome in [13] and in [6] was inactive. Moreover, the AC50 was 8.53 µM (active) in [14]; 6.22 µM (active) in assay [12]; 64.1 µM (active) in [3]; 50 µM (active) in [10]; 66.7 µM (active) in assay [11].

Turning to `C=CCCCCCCCCCCCC`, the result in assay [9], in [3], in assay [10], in assay [11], in assay [6] and in [7] was inactive. The outcome in assay [8] was inactive.

As for `CN(C)CCCN(C)CCCN(C)C`, the call in assay [3], in assay [4], in assay [11], in assay [5], in assay [6] and in assay [7] was inactive. Further, the call in assay [8] was inactive.

In the case of `O=Cc1ccccc1C=O`, the concentration at half-maximal activity (AC50) in [12] is 7.28 µM (active). Also, the result in assay [9], in [3], in assay [4], in assay [6], in assay [7] and in assay [8] was inactive.

Regarding `CC(C)OC(=O)C(C)(C)Oc1ccc(C(=O)c2ccc(Cl)cc2)cc1`, the call in assay [14], in assay [15], in assay [3], in assay [4] and in [6] was inactive. Also, the AC50 is 12.8 µM (active) in assay [10] and 7.72 µM (active) in [11].

With `Cc1ccc(C(C)(C)C)c(O)c1`, the result in [3], in assay [4], in assay [6], in assay [7] and in assay [8] was inactive. Moreover, the AC50 in assay [10] was 60.6 µM (active); in [11], 80.5 µM (active); in assay [6], 78.7 µM (active).

`CCCCc1nc2cccnc2n1Cc1ccc(-c2ccccc2-c2nnn[nH]2)cc1`: the AC50 in assay [2] is 4.96 µM (active); in assay [10], 60.8 µM (active); in [11], 78.2 µM (active); in assay [6], 7.85 µM (active); in assay [7], 18.5 µM (active); in assay [8] it was 21.2 µM (active). Moreover, the call in assay [3] and in assay [4] was inactive.

For `O=C1CCCCC1`, the molecule was classed as inactive in [9], in [3], in assay [4], in assay [6], in [7] and in assay [8].

With `C#CC(O)C(CC)CCCC` (stereo not given), the molecule was called inactive in assay [9], in assay [3], in assay [7] and in [8]. The half-maximal activity concentration (AC50) in assay [6] was 76.3 µM (active).

Regarding `CCc1cc(C2=C(C(=O)O)N(c3ccccc3C(F)(F)F)S(=O)(=O)c3ccccc32)cc2c1OCO2`, the result in assay [12] and in [6] was inactive.

`NC1CCCCC1`: the molecule was classed as inactive in assay [2], in assay [3], in [4], in [6], in assay [7] and in [8].

Regarding `NCCOCCOCCN`, the call in [9], in assay [3], in assay [6], in [7] and in assay [8] was inactive.

Turning to `OCC(CO)n1cnc(-c2ccc(F)cc2)c1-c1ccnc(Oc2ccccc2)n1`, the call in assay [15], in assay [3], in [4], in [6], in assay [7] and in assay [8] was inactive.

As to `O=C1O[C@H]([C@H](O)CO)C(O)=C1O`, the result in [2], in assay [3], in [6], in assay [7] and in assay [8] was inactive.

With `C=CCc1ccc(OC)c(OC)c1`, the molecule was called inactive in assay [2], in assay [3], in [10], in assay [11], in assay [5] and in [6]. Further, the outcome in assay [7] and in assay [8] was inactive.

`O=C1NC(=O)C(c2ccccc2)(c2ccccc2)N1`: in assay [14], the concentration at half-maximal activity (AC50) was 5.81 µM (active). The molecule was classed as inactive in [6], in assay [7] and in assay [8].

Turning to `CC(N)=O`, in assay [2], the half-maximal activity concentration (AC50) was 4.98 µM (active). For the same molecule, the molecule was classed as inactive in assay [3], in assay [6], in assay [7] and in assay [8].

As for `CC1=C(C)S(=O)(=O)CCS1(=O)=O`, the molecule was classed as inactive in assay [9], in assay [3], in assay [4], in assay [7] and in [8].
